Measured values from PubChem BioAssay (NCATS).
Results filed as inconclusive are left out. Entries that show only a call come without a potency. Active and inactive are the calls of the source. Calls follow the shape of the dose curve; as a rule, active = well fitted inhibition curve with a large enough effect; inconclusive = small, poorly fitted or top-dose-only effect; inactive = flat fitted curve, though single readings scatter.

experiment: P-glycoprotein substrates identified in KB-8-5-11 adenocarcinoma cell line, qHTS therapeutic library screen (AID 1346987); details: KB-8-5-11 (P-gp overexpressing) viability, CellTiter-Glo, 72 h; series mostly up to 44.5 µM; also: nearly all actives have a fitted effect of over 65% in size
How it was run: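 KB-8-5-11, a colchicine-selected P-gp-overexpressing KB-3-1 subline, was grown without colchicine for the assay. Cells were seeded at 500 cells/well, dosed in concentration-response and incubated 72 h at 37 degree C, 5% CO2. Viability was read by CellTiter-Glo luminescence.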

SMILES	Potency	activity change, negative = cytotoxicity
Cc1occc1C(=O)n1ccnc1	inactive	
CC(=O)NCC1CN(c2ccc(-c3ccc(CNCc4cn[nH]n4)cc3)c(F)c2)C(=O)O1 (stereo not drawn)	inactive	
O=C(CCc1ccccc1)c1c(O)c([C@@H]2O[C@H](CO)[C@@H](O)[C@H](O)[C@H]2O)c(O)c([C@@H]2O[C@H](CO)[C@@H](O)[C@H](O)[C@H]2O)c1O	inactive	
Cc1cc(Cn2cnc3c2CC(C(=O)O)N(C(=O)C(c2ccccc2)c2ccccc2)C3)ccc1N(C)C (stereo not drawn)	inactive	
Cc1ccccc1N1CCN(S(=O)(=O)C[C@]23CC[C@H](C[C@@H]2NC(=O)[C@@H](N)CCS(C)(=O)=O)C3(C)C)CC1	inactive	
NC(=O)NCCCC(NC(=O)Cc1ccccc1)C(=O)O (stereo not drawn)	inactive	
CC(C)/C=C1/NC(=O)C(C(C)C)n2c1nc1c(O)cccc1c2=O (stereo not drawn)	inactive	
CCC(C)C(N)C(=O)NCCN1CCOCC1 (stereo not drawn)	inactive	
O=C(C[C@@H]1C(C(=O)O)=CO[C@@H](O[C@@H]2O[C@H](CO)[C@@H](O)[C@H](O)[C@H]2O)/C1=C\CO)OCCc1ccc(O)c(O)c1	inactive	
OCC1OC(Oc2cc(O)cc(/C=C/c3ccc(OC4OC(CO)C(O)C(O)C4O)cc3O)c2)C(O)C(O)C1O (stereo not drawn)	inactive	
O=[N+]([O-])c1cc(Cl)ccc1S(=O)(=O)N1CCN(Cc2ccccc2)CC1	inactive	
C/C=C(\C)C(=O)OC1C(C)C2(O)C3C=C(C)C(=O)C3CC(CO)=CC2C2C(C)(C)C12OC(C)=O (stereo not drawn)	inactive	
CC(C)=C1C[C@@]2(C)C(=CC1=O)CC[C@@H](O)[C@@H]2C	inactive	
CC(=O)OCC(Cc1ccccc1)NC(=O)C(Cc1ccccc1)NC(=O)c1ccccc1 (stereo not drawn)	inactive	
CC1=C2C[C@H]3OC(=O)[C@H](O)[C@@]4(O)[C@@H](C)[C@@H](O)[C@H](O)C([C@@]2(C)[C@H](O)[C@@H](O)C1)[C@@]34C (stereo partly drawn)	inactive	
COc1ccc(Oc2c(Cl)cnn(C3c4ccccc4-c4ccccc43)c2=O)cc1	inactive	
O=C(OC1C=C(CO)C2C(OC3OC(CO)C(O)C(O)C3O)OC=CC12O)c1ccc(O)cc1 (stereo not drawn)	inactive	
CC(C)=CCC[C@](C)(O[C@@H]1O[C@H](CO[C@@H]2OC[C@H](O)[C@H](O)[C@H]2O)[C@@H](O)[C@H](O)[C@H]1O)[C@H]1CC[C@]2(C)[C@@H]1[C@H](O)C[C@@H]1[C@@]3(C)CC[C@H](O[C@@H]4O[C@H](CO)[C@@H](O)[C@H](O)[C@H]4O[C@@H]4O[C@H](CO)[C@@H](O)[C@H](O)[C@H]4O)C(C)(C)[C@@H]3CC[C@]12C	inactive	
C[C@@H]1O[C@@H](O[C@H]2[C@H](OC(=O)[C@]34CCC(C)(C)C[C@H]3C3=CCC5[C@@]6(C)CC[C@H](O[C@@H]7O[C@H](CO[C@@H]8OC[C@H](O)[C@H](O)[C@H]8O)[C@@H](O)[C@H](O)[C@H]7O)C(C)(C)C6CC[C@@]5(C)[C@]3(C)C[C@H]4O)OC[C@@H](O)[C@@H]2O)[C@H](O)[C@H](O[C@@H]2OC[C@](O)(CO)[C@H]2O)[C@H]1O[C@@H]1OC[C@H](O)[C@H](O[C@@H]2OC[C@@H](O)[C@H](O)[C@H]2O)[C@H]1O (stereo partly drawn)		5.27% [at 9.29 µM] (inactive)
C[C@]1(OC(=O)/C=C/c2ccc(O)cc2)C[C@@H](O)[C@]2(O)C=CO[C@@H](O[C@@H]3O[C@H](CO)[C@@H](O)[C@H](O)[C@H]3O)C12 (stereo partly drawn)	inactive	
C=C1CC2C(C)(CCC(=O)O)C(C(C)(C)O)CCC2(C)C2(C(=O)OC)C(=O)C(C)(O)C(=O)C12C (stereo not drawn)	inactive	
COc1cccc(C(=O)NCCNc2nc3cc(C)cc(C)c3cc2C#N)c1	inactive	
CC(C)(OC1OC(CO)C(O)C(O)C1O)C1CCC(O)(CO)C2CC(=O)C(C)(O)C2C1 (stereo not drawn)	inactive	
CC[C@H]1OC(=O)[C@H](C)C(=O)[C@H](C)[C@@H](OC2O[C@H](C)C[C@H](N(C)C)[C@H]2O)[C@@H](C)C[C@@H](C)C(=O)/C=C/[C@]1(C)O (stereo partly drawn)	inactive	
CCc1cc(CC[C@]2(C3CCCC3)CC(O)=C(Cc3nc4nc(C)cc(C)n4n3)C(=O)O2)cc(CC)n1	inactive	
CC(C)(CC(=O)N1CCCC1)NCC(=O)N1C[C@@H](F)C[C@H]1C#N	inactive	
COc1cc([C@H]2OC[C@](O)(Cc3ccc(O[C@@H]4O[C@H](CO)[C@@H](O)[C@H](O)[C@H]4O)c(OC)c3)[C@@H]2CO)ccc1O	inactive	
COC1OC(OC)C(O)(CCC2(C)C(C)CCC3(C)C2CC(O)C(O)C32CO2)C1O (stereo not drawn)	inactive	
